The nature of assay [1]: small molecules captured by biotinylated probe aFSTL3 – biochemical, small-molecule microarray, fluorescence 635/667, stem cell growth factor project, primary screen (AID 1064).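 Further: measures binding of the biotinylated anti-FSTL3 antibody to printed compounds.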 The conditions noted are these: higher = more signal.
Assay [2] in a line: binders from COS7 lysate, DM2A8 probe, primary screen, torsin A project, cell lysate, small-molecule microarray, fluorescence 635/667 (AID 1065). The conditions noted are these: higher = more signal, COS7 lysate expressing mutant human TOR1A.
A short description of assay [3]: small molecules captured by biotinylated probe aFGF2 – biochemical, small-molecule microarray, fluorescence 635/667, stem cell growth factor project, primary screen (AID 1067).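 Further: measures binding of biotinylated aFGF2 protein to printed compounds on slides; z-score merges feature fluorescence and signal-to-noise across triplicate slides.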 As to conditions: higher = more signal.
Assay [4] can be described thus: small molecules captured by biotinylated probe aFGF10 – biochemical, small-molecule microarray, fluorescence 635/667, stem cell growth factor project, primary screen (AID 1071).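 Further: score merges 667 nm spot intensity and signal to noise from triplicate slides.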 As to conditions: higher = more signal.
For assay [5], the target named is Neurogenic locus notch homolog protein 2 (Homo sapiens) (UniProt Q04721). In words: small molecules binding Notch2 protein – biochemical, small-molecule microarray, 635 nm fluorescence, stem cell growth factors, primary screen (AID 1073). As to conditions: higher = more signal.
For assay [6], the target named is Pro-neuregulin-1, membrane-bound isoform (Homo sapiens) (UniProt Q02297). Nature of the assay: small molecules binding neuregulin-1 protein – biochemical, small-molecule microarray, fluorescence 635/667, psychiatric disease protein project, primary screen (AID 1075).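 Further: score combines 667 nm spot fluorescence with signal to noise.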 As to conditions: NRG1 binding, 635 nm fluorescence, higher = more signal.
Sequence of Pro-neuregulin-1, membrane-bound isoform (Homo sapiens) (Q02297 whole entry, looked up, the tested form may be a part, canonical isoform): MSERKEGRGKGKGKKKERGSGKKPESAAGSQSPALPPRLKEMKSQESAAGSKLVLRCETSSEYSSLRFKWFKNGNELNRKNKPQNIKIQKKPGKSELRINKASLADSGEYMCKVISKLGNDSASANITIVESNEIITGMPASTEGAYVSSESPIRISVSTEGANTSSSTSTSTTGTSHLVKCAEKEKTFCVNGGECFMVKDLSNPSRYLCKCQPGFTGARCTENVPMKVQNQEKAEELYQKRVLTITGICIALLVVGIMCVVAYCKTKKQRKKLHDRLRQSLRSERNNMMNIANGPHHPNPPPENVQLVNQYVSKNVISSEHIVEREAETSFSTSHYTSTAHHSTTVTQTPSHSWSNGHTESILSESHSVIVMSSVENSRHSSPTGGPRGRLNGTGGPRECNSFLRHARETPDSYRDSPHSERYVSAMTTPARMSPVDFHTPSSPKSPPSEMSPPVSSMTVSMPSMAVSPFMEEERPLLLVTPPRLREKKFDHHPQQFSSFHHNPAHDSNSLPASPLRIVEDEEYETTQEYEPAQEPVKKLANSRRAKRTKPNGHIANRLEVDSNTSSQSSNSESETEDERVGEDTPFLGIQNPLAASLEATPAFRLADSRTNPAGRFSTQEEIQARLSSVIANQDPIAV
In assay [7] the test system is Neuregulin-1 EGF-like domain. In words: small molecules binding NRG1 EGF domain – biochemical, small-molecule microarray, 635 nm fluorescence, primary screen (AID 1081).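 Further: binding of the protein to compounds printed on small-molecule microarray slides.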 The conditions noted are these: higher = more signal.
A short description of assay [8]: FRG1 expression reporter modulators in myotubes – cell-based, C2C12 myotubes, firefly/Renilla luciferase, luminescence, FRG1 inhibition for FSHD, primary screen (AID 1084). The conditions noted are these: FRG1 promoter luciferase, higher = more signal, called active from +8 up or from −8 down.
Assay [9] can be described thus: small molecules captured by biotinylated probe aFST – biochemical, small-molecule microarray, fluorescence 635/667, stem cell growth factor project, primary screen (AID 1086).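 Further: score merges 667 nm fluorescence with signal-to-noise of each printed compound spot.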 As to conditions: higher = more signal.
Assay [10] in a line: binders of probe aHhip on microarray, primary screen, stem cell growth factor project, biochemical, small-molecule microarray, fluorescence 635/667 (AID 1087).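 Further: score merges spot fluorescence at 667nm with spot signal to noise ratio.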 The conditions noted are these: higher = more signal.
The test system of assay [11] is PRMT1 (protein arginine N-methyltransferase 1). Nature of the assay: small molecules binding arginine methyltransferase PRMT1 – biochemical, small-molecule microarray, 635 nm fluorescence, primary screen (AID 1088).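 Further: binding of Prmt1 protein to compounds spotted on small-molecule microarray slides.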 The conditions noted are these: higher = more signal.
The nature of assay [12]: growth effects on S. cerevisiae YJM789 – YJM789 clinical isolate, OD600, 24 h, basal, primary screen (AID 1089).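 Further: growth of clinical yeast isolate S. cerevisiae YJM 789 seeded 1000 cells per well; test concentration not given here.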 As to conditions: higher = more signal, called active from +8 up or from −8 down.
Assay [13] is described as follows: S. pombe growth modifiers, basal conditions – strain 972, OD600, 24 h, no modulator, primary screen (AID 1090).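 Further: basal condition with compound alone and no growth modifier present; test concentration not given here.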 The conditions noted are these: S. pombe 972 growth, higher = more signal, called active from +8 up or from −8 down.
Assay [14] in a line: budding yeast growth modifiers under rapamycin – strain BY4716, OD600, 96 h, primary screen (AID 1091). Further: test concentration not given here. As to conditions: S. cerevisiae BY4716 + rapamycin, higher = more signal, called active from +8 up or from −8 down.
The target in assay [15] is Torsin-1A-interacting protein 2 (Homo sapiens) (UniProt Q8NFQ8). In words: small molecules binding lysate-expressed LULL1 – cell lysate, human LULL1 lysate, 635/667 nm fluorescence, primary screen (AID 1092).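 Further: probe is lysate of COS7 cells overexpressing human LULL1; score merges per-feature 667 nm fluorescence with signal-to-noise.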 The conditions noted are these: small-molecule microarray, hLULL1 lysate binding, 635 nm fluorescence; higher = more signal.
Sequence of Torsin-1A-interacting protein 2 (Homo sapiens) (Q8NFQ8 whole entry, looked up): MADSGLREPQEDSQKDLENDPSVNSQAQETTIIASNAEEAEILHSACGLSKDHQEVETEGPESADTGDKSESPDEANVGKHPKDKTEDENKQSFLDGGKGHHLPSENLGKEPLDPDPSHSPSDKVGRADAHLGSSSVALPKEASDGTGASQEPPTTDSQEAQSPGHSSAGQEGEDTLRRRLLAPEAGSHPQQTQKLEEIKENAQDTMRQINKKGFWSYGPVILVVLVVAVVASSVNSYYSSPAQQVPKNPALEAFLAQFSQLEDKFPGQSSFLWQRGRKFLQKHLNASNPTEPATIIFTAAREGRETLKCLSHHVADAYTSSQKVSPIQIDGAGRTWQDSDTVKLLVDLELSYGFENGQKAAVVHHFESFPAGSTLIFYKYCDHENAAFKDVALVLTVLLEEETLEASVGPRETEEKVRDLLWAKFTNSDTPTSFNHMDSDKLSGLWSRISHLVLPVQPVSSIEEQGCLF
The nature of assay [16]: optical density change of DRC41 E. coli – strain DRC41, OD650, 24 h, E. coli filamentation project, primary screen (AID 1093).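 Further: MC1000 strain lacking acrAB efflux and sulA so SOS filamentation is blocked; test concentration not given here.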 The conditions noted are these: E. coli DRC41 growth, higher = more signal, called active from +8 up or from −8 down.
The nature of assay [17]: probe aLefty2 binding to arrayed compounds – biochemical, biotinylated probe, 635/667 nm fluorescence, primary screen (AID 1094).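 Further: score merges spot fluorescence near 667 nm with spot signal-to-noise ratio.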 The conditions noted are these: small-molecule microarray, higher = more signal.
The test system of assay [18] is Noggin (protein binding on small-molecule microarray). Nature of the assay: small molecules binding Noggin protein – biochemical, 635/667 nm fluorescence, primary screen (AID 1095).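 Further: score merges 667 nm feature fluorescence with signal to noise over triplicate slides.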 The conditions noted are these: 635 nm fluorescence, higher = more signal.
The target of assay [19] is Neurogenic locus notch homolog protein 3 (Homo sapiens) (UniProt Q9UM47). Nature of the assay: small molecules binding NOTCH3 protein – biochemical, 635/667 nm fluorescence, primary screen (AID 1096). The conditions noted are these: small-molecule microarray, 635 nm fluorescence, higher = more signal.
Sequence of Neurogenic locus notch homolog protein 3 (Homo sapiens) (Q9UM47 whole entry, looked up): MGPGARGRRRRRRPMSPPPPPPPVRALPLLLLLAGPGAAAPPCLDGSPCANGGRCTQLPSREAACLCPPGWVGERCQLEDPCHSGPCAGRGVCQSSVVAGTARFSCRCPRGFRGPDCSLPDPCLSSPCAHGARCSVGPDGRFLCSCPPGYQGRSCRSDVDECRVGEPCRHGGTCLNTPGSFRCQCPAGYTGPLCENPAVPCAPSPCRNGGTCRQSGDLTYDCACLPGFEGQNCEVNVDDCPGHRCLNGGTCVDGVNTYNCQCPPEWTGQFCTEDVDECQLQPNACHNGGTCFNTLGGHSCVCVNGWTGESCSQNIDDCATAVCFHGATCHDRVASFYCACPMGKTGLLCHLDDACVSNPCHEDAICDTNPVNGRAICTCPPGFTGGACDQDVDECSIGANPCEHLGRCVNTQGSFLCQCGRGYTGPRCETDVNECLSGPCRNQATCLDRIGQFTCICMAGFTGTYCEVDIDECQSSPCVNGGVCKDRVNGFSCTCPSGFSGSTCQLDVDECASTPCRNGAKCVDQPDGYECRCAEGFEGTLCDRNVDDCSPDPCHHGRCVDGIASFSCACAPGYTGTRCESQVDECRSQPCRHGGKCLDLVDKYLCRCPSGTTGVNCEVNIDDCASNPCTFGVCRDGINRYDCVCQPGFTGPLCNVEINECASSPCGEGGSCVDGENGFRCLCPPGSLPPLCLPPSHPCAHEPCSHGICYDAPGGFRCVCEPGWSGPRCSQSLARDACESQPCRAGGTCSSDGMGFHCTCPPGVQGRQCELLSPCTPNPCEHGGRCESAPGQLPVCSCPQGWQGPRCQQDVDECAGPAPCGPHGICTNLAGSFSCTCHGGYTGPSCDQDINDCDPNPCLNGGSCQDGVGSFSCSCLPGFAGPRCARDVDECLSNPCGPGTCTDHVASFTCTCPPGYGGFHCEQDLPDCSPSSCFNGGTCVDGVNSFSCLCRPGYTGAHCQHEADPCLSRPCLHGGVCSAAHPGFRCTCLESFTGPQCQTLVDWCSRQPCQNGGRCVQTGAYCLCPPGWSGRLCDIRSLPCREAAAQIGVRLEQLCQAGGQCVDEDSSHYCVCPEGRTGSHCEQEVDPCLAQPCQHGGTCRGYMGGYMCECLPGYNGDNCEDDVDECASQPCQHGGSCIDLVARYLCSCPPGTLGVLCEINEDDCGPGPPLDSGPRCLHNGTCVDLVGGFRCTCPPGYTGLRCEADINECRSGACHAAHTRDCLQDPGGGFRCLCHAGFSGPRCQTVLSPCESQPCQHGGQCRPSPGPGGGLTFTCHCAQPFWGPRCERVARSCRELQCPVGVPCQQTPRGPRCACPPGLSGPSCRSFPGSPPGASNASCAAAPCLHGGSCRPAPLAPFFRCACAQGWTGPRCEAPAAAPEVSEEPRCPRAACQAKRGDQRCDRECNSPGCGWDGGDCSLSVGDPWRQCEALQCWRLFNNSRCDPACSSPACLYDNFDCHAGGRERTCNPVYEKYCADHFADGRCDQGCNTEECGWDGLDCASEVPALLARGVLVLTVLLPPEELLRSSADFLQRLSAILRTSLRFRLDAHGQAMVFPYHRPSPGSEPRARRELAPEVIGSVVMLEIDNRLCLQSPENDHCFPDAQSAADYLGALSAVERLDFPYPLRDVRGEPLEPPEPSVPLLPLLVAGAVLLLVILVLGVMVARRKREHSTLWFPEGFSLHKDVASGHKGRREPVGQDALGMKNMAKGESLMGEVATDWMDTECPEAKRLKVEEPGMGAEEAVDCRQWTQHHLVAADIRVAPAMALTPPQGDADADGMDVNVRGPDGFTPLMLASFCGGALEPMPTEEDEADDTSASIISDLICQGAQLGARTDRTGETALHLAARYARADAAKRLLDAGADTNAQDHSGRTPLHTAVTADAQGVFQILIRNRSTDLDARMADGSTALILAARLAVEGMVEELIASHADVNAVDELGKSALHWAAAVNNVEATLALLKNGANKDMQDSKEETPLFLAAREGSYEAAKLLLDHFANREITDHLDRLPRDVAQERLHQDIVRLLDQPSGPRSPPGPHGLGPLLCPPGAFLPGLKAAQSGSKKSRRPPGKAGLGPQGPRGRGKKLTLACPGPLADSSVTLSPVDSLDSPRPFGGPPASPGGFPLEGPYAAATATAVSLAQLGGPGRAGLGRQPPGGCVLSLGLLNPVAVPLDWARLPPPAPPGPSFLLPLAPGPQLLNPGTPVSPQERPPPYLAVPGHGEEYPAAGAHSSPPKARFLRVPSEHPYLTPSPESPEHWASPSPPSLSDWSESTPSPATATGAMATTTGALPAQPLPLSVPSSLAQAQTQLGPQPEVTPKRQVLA
The nature of assay [20]: probe aEGFR binding to arrayed compounds – biochemical, biotinylated probe, 635/667 nm fluorescence, primary screen (AID 1097).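 Further: probe is a biotinylated anti-EGFR antibody binding compounds printed on slides; score combines fluorescence near 667 nm and signal to noise of each spot.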 The conditions noted are these: small-molecule microarray, higher = more signal.

Calls of active or inactive are those of the source.

Turning to `C=C(/C(=C/C[C@H](OC(=O)c1ccncc1)c1ccccc1OCCO)c1cnc2ccccc2c1)C(C)C`, the composite z-score in assay [1] is -0.145; in [2], 0.763; in assay [3], -0.0316; in assay [4] it was 1.18; in assay [5], 1.55; in [6], 1.01. Further, the composite z-score in assay [7] was 1.22; in assay [9], 0.853; in [10] it was -0.112; in [11], 1.54; in [15] it was 2.27; in assay [17], -0.0632. For the same compound, the figures for the composite z-score in assay [18], in [19] and in assay [20] were 1.13, 1.02 and -0.0828, respectively. The z-score in [8] was -0.0406 (inactive); in assay [12], -2.36 (inactive); in assay [13] it was -0.555 (inactive); in assay [14], 2.22 (inactive); in assay [16], -0.0584 (inactive).
As for `C=C[C@@H](C)[C@H](O)c1ccc(OCCO)cc1`, the composite z-score is 0.684 in assay [1]; -1.91 in assay [2]; -0.182 in [3]; -0.84 in [4]; -1.67 in [5]; -0.0655 in [6]. Also, the composite z-score in assay [7] is 1.04; in [9], -1.06; in [10], -0.236; in assay [11] it was -0.365; in assay [15] it was 1.14; in [17], -0.225. Besides, the composite z-score in assay [18] is -1.34; in assay [19], -0.743; in assay [20] it was -0.37. Also, the z-score was 5.39 (inactive) in assay [8]; 0.217 (inactive) in [12]; -0.297 (inactive) in assay [13]; -0.0577 (inactive) in assay [14]; -0.0261 (inactive) in [16].
As to `CC(C)C[C@@H]1NC(=O)[C@H]2C[C@@H](C(=O)NCCCCCN)[C@@H](c3cccc(OCCO)c3)N2C1=O`, the composite z-score in [1] was 0.721; in assay [2], -0.1; in [3] it was -0.107; in [4] it was 0.0414; in assay [5] it was -0.182; in assay [6], 0.896. The composite z-score in assay [7] was 1.24; in assay [9], -0.565; in assay [10], -0.0645; in assay [11], 0.808; in assay [15], 0.872; in assay [17] it was 0.13. In addition, the composite z-score in assay [18] was -0.993; in assay [19], 0.135; in [20], -0.14. For the same compound, the z-score in assay [8] was -0.599 (inactive); in assay [12], -3.54 (inactive); in assay [13] it was -0.726 (inactive); in assay [14] it was -1.04 (inactive); in assay [16], 0.545 (inactive).
On to `COCCOC(=O)N1C(=O)[C@@]2(c3cc(C#CCCO)ccc31)[C@H](C(=O)N1CCCCCCC1)[C@H]1C(=O)O[C@H](c3ccccc3)[C@H](c3ccccc3)N1[C@@H]2c1ccccc1OCCO`, for which the composite z-score in assay [1] was 3.32; in assay [2], 0.659; in assay [3], 0.688; in assay [4], 0.473; in [5], 1.43; in [6], 1.85. Moreover, the composite z-score stood at 1.18 in assay [7]; 3.07 in assay [9]; 0.891 in assay [10]; 1.54 in [11]; 4 in [15]; 1.47 in assay [17]. Moreover, the composite z-score in assay [18] was determined as 1.76; in [19] it was 1.07; in assay [20] it was 0.89. Also, the z-score in [8] is 0.253 (inactive); in assay [12], 0.658 (inactive); in [13], -2.09 (inactive); in [14] it was 1.93 (inactive); in [16] it was -0.452 (inactive).
For the compound `CO[C@H]1O[C@H](CO)[C@@H](OC(=O)Nc2ccc(C#N)cc2)[C@@H]2OC(=O)[C@H](Cc3cccc(Br)c3)C/C=C/C[C@@H](Cc3cccc(Br)c3)C(=O)O[C@@H]12`, the composite z-score in assay [1] is -0.381; in assay [2] it was -0.0617; in [3] it was -0.0181; in [4], 0.503; in [5], 0.626; in assay [6], 0.514. Besides, the composite z-score in assay [7] is 0.3; in [9], 0.572; in [10], 0.195; in [11], 1.24; in assay [15] it was 1.26; in [17] it was 0.212. Also, the composite z-score in [18] was determined as 0.432; in [19], 0.733; in [20] it was 0.11. Further, the z-score is -0.362 (inactive) in assay [8]; 0.471 (inactive) in [12]; 0.0261 (inactive) in [13]; 27.2 (active) in assay [14]; 0.27 (inactive) in [16].
